In the library only some 4.5% were active in any assay of this set; here they are far more common.
TPT1 inh: blocks Candida albicans tRNA 2'-phosphotransferase | recombinant caTPT1, FP RNA substrate dephosphorylation | inhibition, % at 5 µM | actives 0.81% (n = 300,000) | AID 1962;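 active = inhibition above the mean of all tested compounds plus 3 SD, set per screening campaign, cut at about 24% in these data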
GRIN3A LBD mod: NR3A (human) ligand-binding domain modulation | NR3A LBD differential scanning fluorimetry, Tm shift; 0% = protein alone, 100% = glycine-bound protein | Tm shift relative to glycine control, % at 25 µM | actives 2.5% (n = 340,000) | AID 1259313;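 active = melting temperature shift of at least 10% of the positive control shift, at one fixed dose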
ZTA counter: counter-screen for EBNA-1 inhibitors: inhibitors of Epstein-Barr virus ZTA; inhibition, % at 11 µM; P03206; ZTA-DNA binding, fluorescence polarization; actives 0.15% (n = 320,000); in the data active = inhibition above about 33%
Target sequence (P03206 whole entry, looked up): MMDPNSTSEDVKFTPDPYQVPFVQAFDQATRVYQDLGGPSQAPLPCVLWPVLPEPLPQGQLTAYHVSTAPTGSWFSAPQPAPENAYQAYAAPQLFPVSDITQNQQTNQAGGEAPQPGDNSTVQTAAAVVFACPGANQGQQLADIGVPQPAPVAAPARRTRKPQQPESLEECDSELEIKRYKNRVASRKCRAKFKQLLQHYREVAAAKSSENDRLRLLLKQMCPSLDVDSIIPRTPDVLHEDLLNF
Rpn11 block: inhibitors of human proteasome Rpn11; O00487; human 26S proteasome, Ub4-pepOG fluorescence polarization; 20S core pre-blocked with epoxomicin; inhibition, % at 20 µM; actives 0.59% (n = 360,000);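 active = inhibition at 20 µM, scaled to each plate's controls, above about 33%, limit read from the data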
EBNA-1 inhibitor: blocks EBNA-1 binding to DNA; EBNA-1 DNA binding, fluorescence polarization; inhibition, % at 14.8 µM; actives 0.34% (n = 300,000); AID 1950; in the data active = inhibition above about 28%
dFosB act: activators of mouse delta FosB homodimer | actives 0.99% (n = 340,000) | activation, % at 25 µM | P13346 | AID 493131 | purified delta FosB, TAMRA-CDK5 oligo fluorescence polarization; percent of positive-control signal above neutral wells;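 active = mean activation above about 17%, with every replicate also reaching it, limit read from the data, passing the limit was not always enough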
Target sequence (P13346 whole entry, looked up): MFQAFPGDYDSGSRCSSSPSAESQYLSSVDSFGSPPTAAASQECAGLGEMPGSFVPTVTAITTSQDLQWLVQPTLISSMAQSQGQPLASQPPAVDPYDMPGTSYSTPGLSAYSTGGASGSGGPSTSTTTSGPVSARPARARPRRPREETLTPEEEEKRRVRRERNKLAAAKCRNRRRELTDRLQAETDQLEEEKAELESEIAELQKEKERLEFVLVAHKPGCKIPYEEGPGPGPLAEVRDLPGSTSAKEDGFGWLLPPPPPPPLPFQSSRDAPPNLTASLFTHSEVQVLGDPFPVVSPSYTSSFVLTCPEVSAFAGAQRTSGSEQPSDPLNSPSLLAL
Large screens that a line does not name were inactive.

Nc1nnc(SCCOc2cccc(Br)c2)s1	GRIN3A LBD mod 13
COc1cccc(C(C(=O)NC2CCCCC2)N(C(=O)c2csnn2)C2CC2)c1 (stereo unspecified)	none
Cc1ccccc1N(CC(=O)Nc1ccc(F)cc1)S(C)(=O)=O	none
Nc1ccc(-c2nc3ccccc3[nH]2)cc1	none
COc1ccc(NC(=O)Nc2ccc3c(c2)N(C)C(=O)CS3)cc1OC	none
CCOC(=O)c1cc(-c2ccc(N3CCOCC3)cc2)nn1-c1ccccc1C(=O)O	Rpn11 block 60
Fc1ccc(COc2ccccc2CNCc2ccncc2)cc1	none
Cc1ccc(NC(=O)Nc2nc(-c3ccc(C)s3)cs2)cc1	GRIN3A LBD mod 24
Brc1ccc(-c2ccc(/C=N/Nc3nc4ccccc4[nH]3)o2)cc1	GRIN3A LBD mod 31, dFosB act 39
CSc1ccc(NC(=O)C2(C)CCN2C(=O)c2cc(C)n(C)n2)cc1 (stereo unspecified)	none (no result: TPT1 inh, GRIN3A LBD mod, ZTA counter, EBNA-1 inhibitor, dFosB act)
CCCCNC(=O)C1(C)CCCCN1C(=O)c1ccc2ccccc2n1 (stereo unspecified)	none (no result: TPT1 inh, GRIN3A LBD mod, ZTA counter, EBNA-1 inhibitor, dFosB act)
COc1ccc(NC(=O)NCCc2cccc(Cl)c2)cc1OC	GRIN3A LBD mod 16
CCOC(=O)c1[nH]c(C)c(C(=O)OCCOc2cccc(C)c2)c1C	none
COc1ccccc1NC(=O)Nc1nc(CC(=O)Nc2ccc(F)c(F)c2)cs1	GRIN3A LBD mod 34, dFosB act inconclusive
Oc1ccccc1/C=N/n1cnn(Cc2ccccc2Cl)c1=S	none
O=C1N(c2ccccc2)C2CS(=O)(=O)CC2N1c1ccc(Cl)c(Cl)c1 (stereo unspecified)	GRIN3A LBD mod 30
O=c1c2c(ncn2C2CCCC2)n(Cc2ccccc2)c(=O)n1CCOc1ccccc1	GRIN3A LBD mod 15
CC(C)c1nc2sc3c(SCCN(C)C)ncnc3c2c2c1CCC2	none (no result: TPT1 inh, ZTA counter, EBNA-1 inhibitor)
COc1ccc(N=Nc2cnc(C)nc2-c2ccccc2)cc1	none
CC1CCCN(CC(O)COc2ccc(S(=O)(=O)N3CCCC3)cc2[N+](=O)[O-])C1 (stereo unspecified)	none (no result: TPT1 inh, EBNA-1 inhibitor)
Cc1ccc(N(C(=O)c2csnn2)C(C(=O)NC2CCCC2)c2ccccn2)c(C)c1 (stereo unspecified)	none
Nc1nc(/C=C/c2ccc(F)cc2)nc(-c2ccccc2O)n1	GRIN3A LBD mod 16
CC(C)c1cccc(C(C)C)c1NC(=O)COC(=O)[C@H](C)NC(N)=O	none
CCOC(=O)c1cnn(-c2ccc(NS(=O)(=O)c3ccc(Cl)cc3)cc2)c1C(F)(F)F	GRIN3A LBD mod 15.9
CC(C)C(NS(=O)(=O)c1c(Cl)cccc1Cl)C(=O)OCC(=O)c1c[nH]c2ccccc12 (stereo unspecified)	GRIN3A LBD mod 23.3
NC(=O)N/N=C/c1cn(-c2ccccc2)nc1-c1ccccc1	none
COc1ccc(Cl)cc1-c1cc(C(=O)Nc2ccc(F)cc2)[nH]n1	none (no result: TPT1 inh, GRIN3A LBD mod, ZTA counter, EBNA-1 inhibitor, dFosB act)
CC(=O)N1CCOc2ccc(S(=O)(=O)N3CCC(C(=O)NCc4ccccc4)CC3)cc21	none
Cc1ccc(NC(=O)c2cc(S(=O)(=O)NCCC3=CCCCC3)ccc2F)cc1	GRIN3A LBD mod 14
COc1ccc(NC(=O)Nc2cc(C)cc(C)c2)cn1	none
CN/C=C1\C(=O)C(C)(C)Oc2ccc3ccc(=O)oc3c21	none
CCC[C@H](CN[C@@H](CNC)[C@H](C)CC)NCCc1cc(C(F)(F)F)cc(C(F)(F)F)c1	none
CCc1nnc(NC(=O)Cn2c(=O)oc3ccccc32)s1	none
O=C(NCCc1c[nH]c2ccccc12)c1ccc([N+](=O)[O-])cc1	GRIN3A LBD mod 24.6
O=C(Nc1ccccc1)c1cccc(N2C(=O)C3C4C=CC(C5CC45)C3C2=O)c1 (stereo unspecified)	none
Cc1ccc(NC(=S)N(Cc2cccc(Br)c2)CC2CCC(C(=O)O)CC2)cc1 (stereo unspecified)	GRIN3A LBD mod 13
CN(C)C(=O)CSc1nc(-c2cccs2)c(-c2cccs2)[nH]1	none
CC(=O)Nc1cc(-c2ccc(CO)cc2)cn2c(-c3cccc(C(F)(F)F)c3)cnc12	none (no result: TPT1 inh, GRIN3A LBD mod, ZTA counter, EBNA-1 inhibitor, dFosB act)
CCOC(=O)c1ccc(N2CCN(c3ccc(F)cc3)CC2)c(NC(=O)Nc2cccc(OC)c2)c1	EBNA-1 inhibitor 82
C(=N\Nc1nc(N2CCCCC2)nc(N2CCCCC2)n1)/c1c[nH]c2ccccc12	GRIN3A LBD mod 10
COc1ccc(Br)cc1C1CC(=O)C(C)C(c2cc(Br)ccc2OC)N1 (stereo unspecified)	none
COc1ccc(N2CC(C(=O)N3CCN(C(=O)c4ccco4)CC3)CC2=O)cc1 (stereo unspecified)	none
O=C(Nc1ccc(Br)cc1)c1cccc(-n2cnnn2)c1	GRIN3A LBD mod 39.3
CCOc1ccc(C(=O)NCC(=O)OCCN2C(=O)c3ccccc3C2=O)cc1OCC	none (no result: TPT1 inh, EBNA-1 inhibitor)
CC(=O)c1ccc(S(=O)(=O)NCCCC(=O)N(C)Cc2ccc3c(c2)OCO3)cc1	none (no result: TPT1 inh, EBNA-1 inhibitor)
Cc1cccc(OCC(=O)Nc2ccc3c(c2)OCO3)c1C	GRIN3A LBD mod 23
CC(=O)Nc1ccc(-c2csc(Nc3ccccn3)n2)cc1	GRIN3A LBD mod 29.9
O=C(Nc1ccc(Cl)cc1)C1CCN(C(=O)c2cccs2)CC1	none
CCN(C(=O)COC(=O)CCS(=O)(=O)c1ccccc1)c1c(N)n(Cc2ccccc2)c(=O)[nH]c1=O	GRIN3A LBD mod 17 (no result: TPT1 inh, ZTA counter, EBNA-1 inhibitor)
CCOc1cc(S(=O)(=O)Nc2ccc(CC)cc2)ccc1Cl	GRIN3A LBD mod 13
Oc1ccccc1C1NN=C(c2ccccc2)S1 (stereo unspecified)	GRIN3A LBD mod 18.8
Cc1ccc(NC(=O)CSc2nnc(NC(=O)C3CC3)s2)cc1C	GRIN3A LBD mod 21
O=C(NCCc1ccncc1)Nc1ccc(Cl)c(Cl)c1	GRIN3A LBD mod 18
Cc1ccc(-c2nnn3c2nc(NC(C)C)c2ccccc23)cc1	GRIN3A LBD mod 22.9
OCc1nc2c(ccc3ccccc32)[nH]1	none
O=C(COC(=O)/C=C/c1cccc(Br)c1)NCc1ccco1	none
O=C(Oc1ccc(Cl)c2cccnc12)c1cccc([N+](=O)[O-])c1	none
CCOC(=O)c1ccccc1NC(=O)COC(=O)CCC(=O)c1ccccc1	none
O=C(Cc1ccccc1)N/N=C/c1cc(Br)cc(Cl)c1O	dFosB act 54
CC(C)N(C(=O)CSc1nnc(NC(=O)c2ccco2)s1)C(C)C	none
Cc1ccc(C)c(-c2cc(C(=O)Nc3cccc(C(=O)O)c3)c3ccccc3n2)c1	none
COc1ccccc1C(=O)NCC(=O)N=Nc1c(O)n(C(C)C)c2ccccc12	GRIN3A LBD mod 255
COc1ccc(/C=N/NS(=O)(=O)c2ccc(C)cc2)cc1OC(=O)c1ccccc1	GRIN3A LBD mod 10
CN(Cc1c(C(=O)N/N=C/c2cccc(F)c2)nnn1-c1nonc1N)c1ccccc1	GRIN3A LBD mod 36.8
Cc1cccc(NC(=O)NNC(=O)c2sccc2-n2cccc2)c1	GRIN3A LBD mod 13
O=C(NCCc1c[nH]c2ccccc12)C(F)(F)F	none
Clc1ccc(C2=NN(c3ccccc3)C(c3ccco3)C2)cc1 (stereo unspecified)	none
CCCCNC(=O)c1onc(CSc2ccc(OC)cc2)c1C(=O)O	GRIN3A LBD mod 11.5
